Data published in PubChem BioAssay AID1159580 (chemical genetic matrix, 2015).
Screen size: about 5,500 compounds; about 2,000 (36%) were called active. Inconclusive results (about 18%) are left out. The list shows a part of the results. Unmarked numbers belong to inactive results. Cut-off read from the data, not from the text of the source: active = normalized growth mostly below about 0.91 (no sharp cut-off); inconclusive = no clear call, values can overlap the other calls; inactive = mostly above about 0.92.

Assay: chemical genetic growth profiling, strain panel (AID 1159580);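 note: tested at 20 µM; growth read once vehicle control cultures reached saturation at 30 °C; 1 = growth at the plate median or of vehicle wells; lower values mean less growth of the strain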
Conditions: S. cerevisiae deletion strains, growth OD
[1] = locus YMR307W, strain GAS1, active compounds read low

O=C(O)c1cc(O)c2c(c1)C(=O)c1cc(O)cc(O)c1C2=O
normalized growth (locus YBR021W, strain FUR4, active compounds read low): 0.97 | normalized growth (locus YBR229C, strain ROT2, active compounds read low): 0.92 | normalized growth (locus YCL029C, strain bik1, active compounds read low): 0.932 | normalized growth (locus YDL035C, strain GPR1, active compounds read low): 0.908 | normalized growth (locus YDL074C, strain BRE1, active compounds read low): 0.933 | normalized growth (locus YDL101C, strain DUN1, active compounds read low): 0.931 | normalized growth (locus YDL185W, strain tfp1, active compounds read low): 0.842 (active) | normalized growth (locus YDL192W, strain arf1, active compounds read low): 0.926 | normalized growth (locus YDR101C, strain arx1, active compounds read low): 0.948 | normalized growth (locus YDR150W, strain NUM1, active compounds read low): 0.939 | normalized growth (locus YDR162C, strain NBP2, active compounds read low): 0.873 | normalized growth (locus YDR318W, strain mcm21, active compounds read low): 0.93 | normalized growth (locus YDR388W, active compounds read low): 0.938 | normalized growth (locus YDR502C, strain sam2, active compounds read low): 0.903 (active) | normalized growth (locus YEL061C, strain CIN8, active compounds read low): 0.934 | normalized growth (locus YER110C, active compounds read low): 0.881 (active) | normalized growth (locus YER155C, strain BEM2, active compounds read low): 0.968 | normalized growth (locus YER167W, strain BCK2, active compounds read low): 0.939 | normalized growth (locus YGL078C, strain dbp3, active compounds read low): 0.954 | normalized growth (locus YGL086W, strain mad1, active compounds read low): 0.971 | normalized growth (locus YGL248W, strain PDE1, active compounds read low): 0.956 | normalized growth (locus YGR135W, strain pre9, active compounds read low): 0.923 | normalized growth (locus YGR252W, strain gcn5, active compounds read low): 0.816 | normalized growth (locus YHR030C, strain SLT2, active compounds read low): 0.913 (active) | normalized growth (locus YHR079C, strain IRE1 (second series), active compounds read low): 0.949 | normalized growth (locus YHR094C, strain hxt1, active compounds read low): 0.938 | normalized growth (locus YHR129C, strain ARP1, active compounds read low): 0.957 | normalized growth (locus YHR200W, strain rpn10, active compounds read low): 0.939 | normalized growth (locus YIL066C, strain RNR3, active compounds read low): 0.923 | normalized growth (locus YIL073C, strain SPO22, active compounds read low): 0.914 | normalized growth (locus YIL125W, strain kgd1, active compounds read low): 0.915 (active) | normalized growth (locus YIR030C, strain dcg1, active compounds read low): 0.939 | normalized growth (locus YJL095W, strain BCK1, active compounds read low): 0.945 | normalized growth (locus YJL134W, strain LCB3, active compounds read low): 0.95 | normalized growth (locus YJL168C, strain set2, active compounds read low): 0.912 (active) | normalized growth (locus YJL187C, strain SWE1 (second series), active compounds read low): 0.952 | normalized growth (locus YJR043C, strain POL32, active compounds read low): 0.864 | normalized growth (locus YKL009W, strain mrt4, active compounds read low): 0.967 | normalized growth (locus YKL068W, active compounds read low): 0.913 (active) | normalized growth (locus YKL085W, strain MDH1 (second series), active compounds read low): 0.888 (active) | normalized growth (locus YKL085W, strain MDH1, active compounds read low): 0.888 (active) | normalized growth (locus YKL190W, strain CNB1, active compounds read low): 0.95 | normalized growth (locus YKR001C, strain vps1, active compounds read low): 0.838 (active) | normalized growth (locus YLR039C, strain RIC1, active compounds read low): 0.879 | normalized growth (locus YLR058C, strain SHM2, active compounds read low): 0.91 | normalized growth (locus YLR102C, strain apc9, active compounds read low): 0.945 | normalized growth (locus YLR262C, strain YPT6, active compounds read low): 0.814 | normalized growth (locus YLR268W, strain sec22, active compounds read low): 0.938 | normalized growth (locus YLR330W, strain CHS5, active compounds read low): 0.926 | normalized growth (locus YLR342W, strain FKS1 (second series), active compounds read low): 0.921 | normalized growth (locus YLR371W, strain rom2, active compounds read low): 0.945 | normalized growth (locus YLR418C, strain cdc73, active compounds read low): 0.766 (active) | normalized growth (locus YML016C, strain PPZ1, active compounds read low): 0.944 | normalized growth (locus YML032C, strain rad52, active compounds read low): 0.899 (active) | normalized growth (locus YML124C, strain tub3, active compounds read low): 0.93 (active) | normalized growth (locus YMR078C, strain ctf18, active compounds read low): 0.939 | normalized growth (locus YMR223W, strain ubp8, active compounds read low): 0.92 | normalized growth [1]: 0.872 | normalized growth (locus YNL067W, strain RPL9B, active compounds read low): 0.977 | normalized growth (locus YNL153C, strain GIM3, active compounds read low): 0.955 | normalized growth (locus YNL233W, strain BNI4, active compounds read low): 0.95 | normalized growth (locus YNL250W, strain rad50, active compounds read low): 0.863 (active) | normalized growth (locus YNL271C, strain bni1, active compounds read low): 0.93 | normalized growth (locus YNL298W, strain CLA4, active compounds read low): 0.894 (active) | normalized growth (locus YNL307C, strain MCK1, active compounds read low): 0.931 | normalized growth (locus YNL322C, strain KRE1, active compounds read low): 0.94 | normalized growth (locus YNR052C, strain pop2, active compounds read low): 0.977 | normalized growth (locus YOL006C, strain TOP1, active compounds read low): 1.02 | normalized growth (locus YOL012C, strain htz1): 0.738 | normalized growth (locus YOL147C, strain pex11, active compounds read low): 0.939 | normalized growth (locus YOR061W, strain CKA2, active compounds read low): 0.916 | normalized growth (locus YOR069W, strain VPS5, active compounds read low): 0.957 | normalized growth (locus YOR136W, strain idh2, active compounds read low): 0.929 | normalized growth (locus YOR144C, strain elg1, active compounds read low): 0.91 (active) | normalized growth (locus YOR184W, strain ser1, active compounds read low): 0.893 | normalized growth (locus YOR316C, strain cot1, active compounds read low): 0.94 | normalized growth (locus YPL241C, strain CIN2, active compounds read low): 0.943 | normalized growth (locus YPR119W, strain clb2, active compounds read low): 0.951 | normalized growth (locus YPR141C, strain kar3, active compounds read low): 0.916 | normalized growth (locus YPR163C, strain tif3, active compounds read low): 0.938 | normalized growth (locus YPR167C, strain met16, active compounds read low): 0.91 (active) | normalized growth (strain wtn01, active compounds read low): 0.948

O=C(O)c1cc(=O)cc(C(=O)O)[nH]1
normalized growth (locus YAL040C, strain CLN3, active compounds read low): 1.02 | normalized growth (locus YCL061C, strain MRC1 (second series), active compounds read low): 1.01 | normalized growth (locus YER002W, strain NOP16, active compounds read low): 1.04 | normalized growth (locus YMR263W, strain SAP30, active compounds read low): 0.998 | normalized growth [1]: 1.01 | normalized growth (locus YNL175C, strain NOP13, active compounds read low): 0.999 | normalized growth (locus YNL197C, strain WHI3, active compounds read low): 1.03 | normalized growth (locus YNL224C, strain SQS1, active compounds read low): 1.01 | normalized growth (locus YOR083W, strain WHI5 (second series), active compounds read low): 1.02 | normalized growth (locus YPL055C, strain LGE1, active compounds read low): 1.01
